Most compounds without a hit are left out; they make up all but 12% or so of the library.
G9a block: qHTS Assay for Inhibitors of Histone Lysine Methyltransferase G9a | Histone-lysine N-methyltransferase EHMT2 (Homo sapiens), Q96KQ7 | AID 504332, 2011 | actives 8.8% (n = 350,000) | Potency, µM (top dose mostly 102 µM), hits mostly inhibitors | G9a H3K9 monomethylation, AlphaScreen, 2 h; further: nearly all actives have a fitted effect of over 75% in size
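Enzyme 20 nM + cpd, 15 min RT; add b-H3K9 pep 500 nM / SAM 20 uM; 2 h RT; anti-H3K9me1 Ab 0.5 ug/mL + SA donor / anti-rabbit acceptor beads 20 ug/mL each, 10 min; AlphaScreen read.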
JMJD2A Tudor inh: qHTS Assay for Inhibitors of JMJD2A-Tudor Domain; Lysine-specific demethylase 4A (Homo sapiens), O75164; AlphaScreen JMJD2A-Tudor / H3K4me3 peptide binding; Potency, µM (doses to about 114 µM), hits mostly inhibitors; actives 4.4% (n = 390,000); AID 504339, 2011; further: nearly all actives have a fitted effect of over 50% in size
PI5P4Ka inh: qHTS for Inhibitors of phosphatidylinositol 5-phosphate 4-kinase (PI5P4K) | actives 1.2% (n = 330,000) | PI5P4Kalpha enzyme, ADP-Glo luminescence, 60 min; stronger effect = lower value | Phosphatidylinositol 5-phosphate 4-kinase type-2 alpha (Homo sapiens), P48426 | max response, % | AID 652105, 2013; active means max response of -50% or lower; inconclusive means between -30% and -50%; inactive means -30% or higher; further: value at the top dose of about 77 µM
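Quantitative HTS of the MLSMR library against PI5P4Kalpha with substrate. ATP added last at 5 microM final; room temperature, 60 minutes. Remaining ATP depleted, ADP converted and read as luminescence.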
PLK1 PBD block: qHTS for Inhibitors of PLK1-PDB (polo-like kinase 1 - polo-box domain): Primary Screen; Plk1 PBD binding of FITC phosphopeptide, fluorescence polarization; Potency, µM, most hits filed as inhibitors; Serine/threonine-protein kinase PLK1 (Homo sapiens), P53350; actives 2.8% (n = 360,000); further: series mostly up to about 57 µM; nearly all actives have a fitted effect of over 65% in size
BAZ2B block: qHTS Assay for Inhibitors of BAZ2B; Potency, µM (titrated, usually from 114 µM), actives largely listed as inhibitors; Bromodomain adjacent to zinc finger domain protein 2B (Homo sapiens), Q9UIF8; AID 504333, 2011; AlphaScreen BAZ2B-H3K14Ac peptide displacement; actives 4.4% (n = 360,000); further: nearly all actives have a fitted effect of over 60% in size
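Compounds, titrated to a top concentration of 110 uM, were incubated 30 min at room temperature with preformed BAZ2B/acetyl-K14 H3 peptide complex (50 nM each). Proximity signal was measured by AlphaScreen after 20 min with beads.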
HP1b binding inh: HTS for Inhibitors of HP1-beta Chromodomain Interactions with Methylated Histone Tails | Chromobox protein homolog 1 (Homo sapiens), P83916 | AlphaScreen HP1-beta / biotin-H3K9me3 peptide binding | Potency, µM (series often up to 114 µM), usual class: inhibitors | actives 0.56% (n = 390,000) | AID 540317, 2011; further: nearly all actives have a fitted effect of over 70% in size
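AlphaScreen: HP1-beta (50 nM) preformed 30 min with biotin-H3(1-18)K9me3 peptide (50 nM) in PBS pH 7.4, 0.01% Tween-20. Compound added for 30 min at RT, then streptavidin donor/nickel chelate acceptor beads (10 ug/mL) for 30 min.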
Hits are given with their value; n = inactive; u = inconclusive; x = not tested or not shown; [ ] = another dose, or the depositor's remark. Unless noted, the call rests on the fitted dose curve; in most records, active means well fitted curve in the direction sought with a large enough effect; inconclusive means small, poorly fitted or top-dose-only effect, or another doubt; inactive means no such curve, though single readings can be large; an effect the other way counts as inactive or inconclusive.

SMILES | G9a block | JMJD2A Tudor inh | PI5P4Ka inh | PLK1 PBD block | BAZ2B block | HP1b binding inh
Cc1cc(-c2cccnc2)c(C#N)c(SCC#N)n1 | n | n | x | n | n | n
Cc1ccc(NC(=O)c2ccc(S(=O)(=O)N3CCCC3)cc2)nc1 | n | n | n | n | n | n
O=C(Nc1ccc(CN2CCOCC2)cc1)c1ccc(-c2ccc(Cl)cc2Cl)o1 | 40µM | n | n | n | u | n
COc1ccc(-n2c(=O)c3c(c4cc(OC)ccc4n3C)n(Cc3cc(C)ccc3C)c2=O)cc1 | n | n | x | x | n | n
O=C(c1ccc[nH]1)N1O[C@@H]2C=C[C@H]1C2 | x | n | n | n | x | n
CC(C)c1ccc(O)c(NC(=S)NC(=O)c2cccnc2)c1 | n | n | n | n | n | n
Cc1ccc(N2CCN(/N=C/C3=C(N4CCOCC4)C(=C\c4ccccc4)/CC3)CC2)cc1 | n | n | n | n | n | n
COCCNC(=O)CCCN1C(=O)CCn2nc(-c3cccn3C)cc21 | n | n | x | x | n | n
Cc1cc2oc(=O)cc(CN3CCCc4ccccc43)c2cc1C | 8.9µM | n | n | n | n | n
Clc1ccc2nc(N3CCNCC3)nc(-c3ccccc3)c2c1 | n | n | n | n | n | n
CC1CCN(S(=O)(=O)c2ccc(NC(=O)C3CSC4(C)CCC(=O)N34)cc2)CC1 (configuration not stated) | u | 79µM | n | n | u | n
CC1CC(C)(C)CC2(C1)NC(=O)N(CC(=O)N1CCN(S(=O)(=O)c3ccc(F)c(F)c3F)CC1)C2=O (configuration not stated) | x | 20µM | n | n | x | n
CSCCC(C(=O)Nc1c(C)cccc1C)n1c(-c2cnc(C)cn2)nc2ccccc21 (configuration not stated) | x | x | u | n | x | x
O=S(=O)(c1ccc(F)cc1)N1CCN(c2nc(-c3ccccc3)nc3ccccc23)CC1 | x | n | x | x | x | n
Cc1c(C(=O)O)c(O)cc2c1C(=O)c1c(O)c([C@H]3O[C@H](CO)[C@@H](O)[C@H](O)[C@H]3O)c(O)c(O)c1C2=O | 7.08µM | x | x | x | x | x
COc1c2c(c(OC)c3ccccc13)[C@]1(OC2)O[C@H](CCO)C[C@H](O)[C@H]1O | x | x | n | n | x | x
Cc1ccc(S(=O)(=O)N2CCOCC2)cc1NC(=O)CNC(C)c1ccccc1 (configuration not stated) | x | 1.3µM | n | n | x | u
CC1CCCCC12NC(=O)N(CC(=O)Nc1ccc(N3CCCCC3)cc1)C2=O (configuration not stated) | 16µM | n | n | n | n | n
C[n+]1cccc2cccc([O-])c21 | x | u | n | n | 56.2µM | n
CCc1ccccc1NC(=O)c1ccc2c(O)c(S(=O)(=O)c3ccccc3)c(=O)[nH]c2c1 | 16µM | 79µM | x | x | u | n
COC(=O)c1c(C)oc2c1cc(NS(=O)(=O)c1ccc(C(=O)O)cc1)c1ccccc12 | 35.5µM | n | n | u | u | n
CCOC(=O)N1CCc2c(sc(NC(=O)CCS(=O)(=O)c3ccccc3)c2C(N)=O)C1 | n | n | n | n | n | n
COC(=O)c1cc(Cl)ccc1NCC(N)c1ccccc1 (configuration not stated) | x | x | n | n | x | x
NNc1nc(-c2ccccc2)cc(-c2ccccc2O)n1 | n | u | x | n | 50µM | n
CC(=O)N1c2ccc(S(=O)(=O)N3CCC(C(=O)Nc4ncccc4C)CC3)cc2CC1C (configuration not stated) | n | n | n | n | n | n
SMILES | G9a block | JMJD2A Tudor inh | PI5P4Ka inh | PLK1 PBD block | BAZ2B block | HP1b binding inh
CC(=O)Nc1ccc(Nc2ccccc2)cc1 | x | n | n | n | n | n
CCN(CC)CCC(c1ccc(N(C)C)cc1)c1c(OC)cc(OC)c2c1OC(=O)CC2c1ccc(N(C)C)cc1 (configuration not stated) | x | 13µM | x | x | x | 14µM
CCOC(=O)Cn1c(=O)cc(-c2ccccc2)c2c(C)nn(C)c21 | n | n | x | x | n | n
COc1ccc(CN2CCNC(=O)C2CC(=O)NCc2cnn(C)c2)cc1OC (configuration not stated) | 50µM | n | n | n | n | n
CCOC(=O)C(C(C)=O)c1c(Br)c(O)c(O)c2c(C(=O)c3ccc(C)cc3)coc12 (configuration not stated) | u | u | x | n | 40µM | u
O=C1OC(OC(=O)c2cccnc2Nc2cccc(C(F)(F)F)c2)c2ccccc21 (configuration not stated) | n[12.7 µM] | x | x | x | x | x
O=C(Nc1nnc2n1CCS2)c1ccc(Br)o1 | 1.8µM | 20µM | n | n | 20µM | n
Nc1c(C(=O)NCc2ccco2)sc2nc3c(cc12)C(=O)CCC3 | u | 56.2µM | x | u | u | n
O=[N+]([O-])c1ccc(N2CCN(c3ccc(O)cc3)CC2)cn1 | 11µM | u | n | n | u | u
CSc1ccccc1C(=O)OCC(=O)Nc1ccc(N2CCOCC2)cc1 | x | n | n | n | x | n
CCOC(=O)N1CCC(NCCNC(=O)c2cccs2)CC1 | u | 1.78µM | n | n | 79.4µM | u
COc1ccc(-c2csc(NC(=O)c3ccco3)n2)cc1 | 14.1µM | n | n | n | u | n
NC(=O)CCCCC(=O)OCCCc1cccs1 | n | 89µM | n | n | u | n
COc1cccc(-c2nc(CS(=O)(=O)CC(=O)NCc3cccc(Cl)c3)c(C)o2)c1 | n | n | x | x | n | n
COc1ccc(NC(=O)c2ccccc2Sc2ccc(NC(C)=O)nc2)cc1 | 20µM | n | n | n | u | n
N#CCCn1cc(C(=O)NCc2ccccc2)c(-c2cccs2)n1 | n | n | n | n | n | n
Cc1ccc(C(=O)Nc2ccc3c(c2)OCO3)cc1 | u | n | x | n | n | n
COc1cccc(OCC(O)CNC(C)c2ccccc2)c1 (configuration not stated) | n | n | n | n | n | n
c1ccc(-c2cc(-c3nn4c(-c5ccco5)nnc4s3)c3ccccc3n2)cc1 | u | u | x | u | n | n
O=C(COc1ccccc1)N(Cc1cccc(F)c1)C1CCS(=O)(=O)C1 (configuration not stated) | n | n | n | n | n | n
CCOc1ccc(Nc2nc(N)c([N+](=O)[O-])c(N3CCN(C)CC3)n2)cc1 | 79µM | n | n | n | u | n
Cc1cccc(OCCCn2c(CCNC(=O)C3CCCCC3)nc3ccccc32)c1 | n | n | x | x | n | n
COc1cccc(CNC(=O)CN(C)S(=O)(=O)c2ccc3[nH]c4c(c3c2)CCCC4)c1 | 13µM | u | x | x | n | n
CC(=O)N1CCN(c2ccccc2NC(=O)c2ccc(-c3cccc([N+](=O)[O-])c3)o2)CC1 | u | n | n | n | n | n
COc1ccccc1N1CCN(C(CNS(=O)(=O)c2cccs2)c2cccnc2)CC1 (configuration not stated) | 50µM | n | n | n | n | n

Screens: PubChem, National Center for Advancing Translational Sciences (NCATS)
